From PubChem BioAssay (Tox21)
Records with an inconclusive call do not appear. Where a call stands in place of a potency, no number is given. The source made the active and inactive calls. Unless noted, calls follow the shape of the dose curve; as a rule, active = well fitted curve in the direction sought with a large enough effect in the repeat runs; inconclusive = weak or mixed curves; inactive = no such curve, though single readings can be large; an effect the other way counts as inactive or inconclusive. Positions of bridges follow the written chain, without caps; N, C: chain ends. Non-standard residues stand in square brackets, D forms with d. Residues, ends and D or L forms follow the SMILES beside them. *: point of attachment. Dab(CH2SO3H) = N[C@@H](CCNCS(=O)(=O)O)C(=O)O; X3 = CC[C@@H](C)CCCCC(=O)*; Dab = NCC[C@H](N)C(=O)O

Experiments:
[1] = qHTS assay for small molecule agonists of the p53 signaling pathway (AID 651631; calls by dose curve; also: nearly all actives have a fitted effect of over 15% in size; also: potency is read from the fitted curve at half-maximal effect)
Procedure, shortened: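 Beta-lactamase reporter activity under p53 response elements was quantified in HCT-116 cells by FRET fluorescence, following 16 h incubation with test compounds at 37 °C and 2 h substrate development at room temperature.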

[2] = qHTS assay for small molecules that induce genotoxicity in human embryonic kidney cells expressing luciferase-tagged ATAD5 (AID 651632); also: nearly all actives have a fitted effect of over 15% in size
Procedure, shortened: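 ATAD5-luc HEK293T, 2,000 cells/well; cpd or DMSO pin-transferred; 16 hr, 37C/5% CO2; Amplite 30 min RT; luminescence.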

[3] = qHTS assay for small molecule agonists of the p53 signaling pathway - cell viability (AID 651633; calls by dose curve; also: nearly all actives have a fitted effect of over 30% in size; also: potency is read from the fitted curve at half-maximal effect)
Procedure, shortened: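 Viability counter-read: CellTiter-Glo luminescence (30 min, room temperature) in the same p53RE-bla plates. These plates had been exposed to compounds for 16 h at 37 C.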

[4] = qHTS assay for small molecules that induce genotoxicity in human embryonic kidney cells expressing luciferase-tagged ATAD5 - cell viability (AID 651634; calls by dose curve; also: nearly all actives have a fitted effect of over 25% in size; also: potency is read from the fitted curve at half-maximal effect)
Procedure, shortened: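 Fluorescence from CellTiter-Fluor, reporting protease activity within live cells, served as the viability read-out. HEK293T cells carrying luciferase-tagged ATAD5 had been treated with compound for 15.5 hr at 37C.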

[5] = qHTS assay for small molecule disruptors of the mitochondrial membrane potential - cell viability (AID 720634; calls by dose curve;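 also: human HepG2 liver cancer cells; nearly all actives have a fitted effect of over 20% in size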)
Procedure, shortened: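 Cells: HepG2, 2,000/well, attached overnight. Compound 1 hr, 37 C/5% CO2. +m-MPI dye, +CellTiter-Glo 30 min RT. Readout: luminescence (ATP).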

[6] = qHTS assay for small molecule disruptors of the mitochondrial membrane potential (AID 720635); also: potency is read from the fitted curve at half-maximal effect
Procedure, shortened: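 Mitochondrial membrane potential tracked with Mito-MPS dye, red aggregates (ex 540/em 590 nm) against green monomers (ex 490/em 535 nm). Compound treatment 1 hr at 37C, dye 30 min in HepG2.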

[7] = qHTS assay to test for compound auto fluorescence at 590 nm (red) in HepG2 cells (AID 720674)
Procedure, shortened: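 Red autofluorescence (Ex/Em 540/590 nm, Rose Bengal sodium equivalents) was measured in HepG2 cells, 2,000 per well in MEM plus 10% FBS, plated overnight at 37 C. Readings were taken 1 hr after adding 23 nL compound or DMSO, at 37 C and 5% CO2.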

[8] = qHTS assay to test for compound auto fluorescence at 535 nm (green) in HepG2 cells (AID 720675)
[9] = qHTS assay to test for compound auto fluorescence at 460 nm (blue) in HEK293 cells (AID 720678)
Procedure, shortened: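 Cells were seeded and left to adhere for 4-5 hr at 37C. Compounds were then pin-transferred. After an overnight incubation at 37C under 5% CO2, intrinsic fluorescence at 405/460 nm was measured and referenced to triamterene.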

[10] = qHTS assay to test for compound auto fluorescence at 590 nm (red) in HEK293 cells (AID 720679)
Procedure, shortened: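 Each well held 2,000 HEK293 cells in medium containing 10% dialyzed FBS. Following 4-5 hr attachment at 37C, 23 nL test compound or DMSO was added; plates sat overnight, and red fluorescence (540/590nm) was recorded.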

[11] = qHTS assay to test for compound auto fluorescence at 535 nm (green) in HEK293 cells (AID 720680)
[12] = qHTS assay to test for compound auto fluorescence at 460 nm (blue) in HEK293 cell free culture (AID 720681)
Procedure, shortened: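 Blue fluorescence (Ex 405/Em 460 nm, triamterene-equivalent) was read immediately after pin transfer of compound or DMSO into medium (DMEM, 10% FBS) without cells.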

[13] = qHTS assay to test for compound auto fluorescence at 535 nm (green) in HEK293 cell free culture (AID 720682)
Procedure, shortened: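 Each library compound, or DMSO control, is added by pintool to medium alone, comprising DMEM and 10% FBS. Emission at 535 nm following 485 nm excitation is quantified against fluorescein.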

[14] = qHTS assay to test for compound auto fluorescence at 590 nm (red) in HEK293 cell free culture (AID 720683)
Procedure, shortened: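 Red-channel autofluorescence of compounds in culture medium (DMEM, 10% FBS), no cells, measured at 540/590 nm. Rose Bengal sodium is the reference fluorophore for equivalence.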

[15] = qHTS assay to test for compound auto fluorescence at 590 nm (red) in HepG2 cell free culture (AID 720684)
Procedure, shortened: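 Plate contents were MEM with 10% FBS plus test compound or DMSO, no cells. Fluorescence was recorded with 540 nm excitation and 590 nm emission.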

[16] = qHTS assay to test for compound auto fluorescence at 460 nm (blue) in HepG2 cell free culture (AID 720685)
Procedure, shortened: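 Compound (23 nL) or DMSO pinned into cell-free MEM with 10% FBS; blue fluorescence read at 405/460 nm excitation/emission, expressed as auto-fluorescence equivalency to triamterene.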

[17] = qHTS assay to test for compound auto fluorescence at 535 nm (green) in HepG2 cell free culture (AID 720686)
[18] = qHTS assay to test for compound auto fluorescence at 460 nm (blue) in HepG2 cells (AID 720687)
Procedure, shortened: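 Blue-channel autofluorescence (Ex/Em 405/460 nm, triamterene-equivalent) was measured after 1 hr compound exposure at 37 C, 5% CO2. Cells were HepG2, plated overnight at 37 C in MEM plus 10% FBS.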

[19] = biological target: Glucocorticoid receptor (Homo sapiens) (UniProt P04150); assay: qHTS assay to identify small molecule agonists of the glucocorticoid receptor (GR) signaling pathway (AID 720691; active = well fitted activation curve with a large enough effect in the signal ratio in the repeat runs, not every such curve was filed as active; the % refers to the signal ratio); conditions: GR-bla HeLa, beta-lactamase reporter ratio, 18 h; activation: at 62.4 µM (top of the series)
Glucocorticoid receptor (Homo sapiens), sequence (P04150 whole entry, looked up): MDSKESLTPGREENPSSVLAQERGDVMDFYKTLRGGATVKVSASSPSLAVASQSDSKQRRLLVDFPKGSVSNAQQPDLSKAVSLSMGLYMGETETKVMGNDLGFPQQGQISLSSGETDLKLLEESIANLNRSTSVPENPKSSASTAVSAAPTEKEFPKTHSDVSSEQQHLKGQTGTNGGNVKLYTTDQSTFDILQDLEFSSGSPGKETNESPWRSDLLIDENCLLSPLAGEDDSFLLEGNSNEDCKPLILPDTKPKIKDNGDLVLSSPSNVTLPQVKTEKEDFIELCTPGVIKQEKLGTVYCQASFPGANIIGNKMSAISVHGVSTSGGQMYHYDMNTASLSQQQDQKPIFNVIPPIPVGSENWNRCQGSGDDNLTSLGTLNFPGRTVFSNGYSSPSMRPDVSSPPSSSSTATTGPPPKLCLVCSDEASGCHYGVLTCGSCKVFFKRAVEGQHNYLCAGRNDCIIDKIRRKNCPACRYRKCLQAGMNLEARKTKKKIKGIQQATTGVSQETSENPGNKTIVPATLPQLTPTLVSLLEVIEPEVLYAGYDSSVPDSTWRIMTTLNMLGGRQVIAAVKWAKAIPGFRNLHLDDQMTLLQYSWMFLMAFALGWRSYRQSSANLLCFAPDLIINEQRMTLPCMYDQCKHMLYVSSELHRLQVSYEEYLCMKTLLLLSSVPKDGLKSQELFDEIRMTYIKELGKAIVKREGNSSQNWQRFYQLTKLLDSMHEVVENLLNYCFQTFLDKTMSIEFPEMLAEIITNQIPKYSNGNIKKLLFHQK
Procedure, shortened: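 Fluorescence intensity from LiveBLAzer B/G FRET substrate (2 h, room temperature) reports beta-lactamase expression driven by the glucocorticoid response element in GR-bla HeLa cells after 18 h compound exposure at 37 C.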

[20] = biological target: Glucocorticoid receptor (Homo sapiens) (UniProt P04150); assay: qHTS assay to identify small molecule antagonists of the glucocorticoid receptor (GR) signaling pathway (AID 720692; active = well fitted inhibition curve with a large enough effect in the signal ratio in the repeat runs, not every such curve was filed as active; the % refers to the signal ratio; also: potency is read from the fitted curve at half-maximal effect)
Procedure, shortened: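 HeLa GR-bla cells; cmpd + dex 5 nM final, 18 h 37 C; LiveBLAzer B/G FRET substrate 2 h RT; fluorescence intensity read. Antagonist mode, qHTS.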

Row | Compound | Potency [1] | Potency [2] | Potency [3] | Potency [4] | Potency [5] | Potency [6] | outcome [7] | Potency [8] | Potency [9] | outcome [10] | outcome [11] | Potency [12] | outcome [13] | outcome [14] | outcome [15] | Potency [16] | Potency [17] | Potency [18] | Potency [19] | Potency [20]
1 | NC(N)=NCc1cccc(I)c1 | inactive | inactive | inactive | inactive | inactive | inactive | inactive | inactive | inactive | inactive | inactive | inactive | inactive | inactive | inactive | inactive | inactive | inactive | inactive | inactive
2 | Cc1ccc(Cl)c(N)c1Cl | inactive | inactive | inactive | inactive | inactive | inactive | inactive | inactive | inactive | inactive | inactive | inactive | inactive | inactive | inactive | inactive | – | inactive | – | –
3 | CC(=O)NC[C@H]1CN(c2ccc(N3CCOCC3)c(F)c2)C(=O)O1 | inactive | inactive | inactive | inactive | inactive | inactive | inactive | inactive | inactive | inactive | inactive | inactive | inactive | inactive | inactive | inactive | inactive | inactive | inactive | inactive
4 | C=C1C(=C/C=C2\CCC[C@]3(C)[C@@H]([C@H](C)CCCC(C)C)CC[C@@H]23)C[C@@H](O)C[C@@H]1O | 29.8 µM (active) | inactive | 29.8 µM (active) | 23.7 µM (active) | inactive | 29.8 µM (active) | inactive | inactive | inactive | inactive | inactive | inactive | inactive | inactive | inactive | inactive | inactive | inactive | – | 8.49 µM (active)
5 | O=S(=O)(O)CC(S)CS (stereo unspecified) | inactive | inactive | inactive | inactive | inactive | inactive | inactive | inactive | inactive | inactive | inactive | inactive | – | inactive | inactive | inactive | inactive | inactive | inactive | inactive
6 | CCCCCCCCCC(=O)NO | inactive | inactive | inactive | inactive | inactive | inactive | inactive | inactive | inactive | inactive | inactive | inactive | inactive | inactive | inactive | inactive | – | inactive | – | –
7 | C=CC1=C(C(=O)O)N2C(=O)[C@@H](NC(=O)/C(=N/OCC(=O)O)c3csc(N)n3)[C@H]2SC1 (stereo in doubt) | inactive | inactive | inactive | inactive | inactive | inactive | inactive | inactive | inactive | inactive | inactive | inactive | – | inactive | inactive | inactive | inactive | inactive | – | –
8 | CCc1ncnc2cc(OC)c(OC)cc12 | inactive | inactive | inactive | inactive | inactive | inactive | inactive | inactive | inactive | inactive | inactive | inactive | inactive | inactive | inactive | inactive | inactive | – | inactive | inactive
9 | C[C@]12O[C@H](C[C@]1(O)CO)n1c3ccccc3c3c4c(c5c6ccccc6n2c5c31)CNC4=O | 0.075 µM (active) | inactive | 0.944 µM (active) | 4.73 µM (active) | inactive | 3.76 µM (active) | inactive | inactive | inactive | inactive | inactive | inactive | inactive | inactive | inactive | inactive | – | inactive | – | –
10 | CC(C)CCC[C@@H](C)[C@H]1CC[C@H]2[C@@H]3CC=C4C[C@@H](O)CC[C@]4(C)[C@H]3CC[C@]12C | inactive | inactive | inactive | inactive | inactive | inactive | inactive | inactive | inactive | inactive | inactive | inactive | inactive | inactive | inactive | inactive | inactive | inactive | inactive | inactive
11 | C/C(=C\C(=O)OCCCCCCCCC(=O)O)C[C@@H]1OC[C@H](C[C@@H]2O[C@H]2[C@@H](C)[C@H](C)O)[C@@H](O)[C@H]1O | inactive | inactive | inactive | inactive | inactive | inactive | inactive | inactive | inactive | inactive | inactive | inactive | – | inactive | inactive | inactive | inactive | inactive | inactive | inactive
12 | CC[C@@H](C)CCCCC(=O)N[C@@H](CCNCS(=O)(=O)O)C(=O)N[C@H](C(=O)N[C@@H](CCNCS(=O)(=O)O)C(=O)N[C@H]1CCNC(=O)[C@H]([C@@H](C)O)NC(=O)[C@H](CCNCS(=O)(=O)O)NC(=O)[C@H](CCNCS(=O)(=O)O)NC(=O)[C@H](CC(C)C)NC(=O)[C@@H](CC(C)C)NC(=O)[C@H](CCNCS(=O)(=O)O)NC1=O)[C@@H](C)O (X3-[Dab(CH2SO3H)]T[Dab(CH2SO3H)][Dab][Dab(CH2SO3H)][dL]L[Dab(CH2SO3H)][Dab(CH2SO3H)]T; lactam 4-C) | inactive | inactive | inactive | inactive | inactive | inactive | inactive | inactive | inactive | inactive | inactive | inactive | inactive | inactive | inactive | inactive | – | inactive | inactive | inactive
13 | C/C=C/C1=C(C(=O)O)N2C(=O)[C@@H](NC(=O)[C@H](N)c3ccc(O)cc3)[C@H]2SC1 | inactive | inactive | inactive | inactive | inactive | inactive | inactive | inactive | – | inactive | inactive | inactive | inactive | inactive | inactive | inactive | inactive | – | inactive | inactive
